# Compound activity deposited in PubChem BioAssay by The Scripps Research Institute Molecular Screening Center.
# Only a selection was taken, and hits are over-represented in it overall.
# TTR transcr act = increases transthyretin transcription; SH-SY5Y TTR promoter Gaussia luciferase, luminescence; 100% = recombinant luciferase protein wells; activation, % at 16.7 µM; 92,000 tested, 1.3% active;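 active means activation above the mean of all tested compounds plus 3 SD, cut at about 9.5% in these data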;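 further: cells exposed to compounds for one day before reading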
# HuH7 TTR inh = HuH7 TTR transcription inhibition, counter-screen; AID 1117279; 1,100 tested, 4% active; HuH7 TTR promoter-Gaussia luciferase reporter, luminescence; inhibition, % at 16.7 µM; shares compounds with TTR transcr act;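 active means average inhibition above the solvent-only control wells' mean plus 3 SD, cut at about 15% in these data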;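 further: inhibitors lower well luminescence so higher value means more inhibition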
# TTR up confirm = human TTR transcription activation, confirmation; SHSY5Y TTR promoter Gaussia luciferase, luminescence; 100% = purified Lucia enzyme wells, no cells; 1,100 tested, under 10 active; shares compounds with TTR transcr act; AID 1117280; activation, % at 16.7 µM;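 active means mean activation above a set limit taken from the earlier primary screen, cut at about 11% in these data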
# A number is an active result; i = inactive.
SMILES,TTR transcr act,others
O=C(OCc1cn(Cc2ccccc2F)nn1)N1CCCC1,i,
CCOC(=O)Cc1csc(Nc2ccc(Cl)cc2)n1,i,
CCCC1CCC2(CCCN2CCOC(=O)Nc2ccc(OC)cc2)CC1 (configuration not stated),i,
O=C(Nc1ccc(C(O)(C(F)(F)F)C(F)(F)F)cc1)c1ccc(F)cc1F,i,
CCN1C(=O)[C@H]2[C@H]3CN=C(SCc4ccc(Cl)cc4)N3[C@@](Cc3ccccc3)(C(=O)OC)[C@H]2C1=O,i,
CCOC(=O)Cc1csc(SCC(=O)Nc2cc(Cl)ccc2Oc2ccccc2)n1,9.7,HuH7 TTR inh=i;TTR up confirm=i
O=C(Cc1cccs1)N1CCN(S(=O)(=O)c2ccccc2)CC1,i,
C[C@H]1C2CC(OC(=O)Nc3ccccc3C(F)(F)F)C(C2)[C@H]2CCCCN21 (some centres not stated),i,
CS(=O)(=O)c1ccc(C(=O)N(CCc2ccccc2)Cc2ccccc2)cc1,9.7,HuH7 TTR inh=i;TTR up confirm=i
COC(=O)C1CN(CCc2ccccc2)CCS(=O)(=O)N1Cc1ccccc1F (configuration not stated),i,
COc1ccccc1N1C(=O)[C@@H]2C(C(=O)CN3C(=O)c4ccccc4C3=O)=NN[C@@H]2C1=O,i,
CC1(C(=O)Nc2ccc3c(c2)OCCO3)CCC(=O)N1CC(F)(F)F (configuration not stated),i,
c1ccc(NC2=NCCN2CC2CCC2)cc1,i,
CC(C)N(CC#CCC(O)(c1ccccc1)c1ccccc1)C(C)C,i,
Clc1cccc(CNC2CCC23CCCCC3)c1 (configuration not stated),i,
C#CCNC(=O)C[C@H]1C[C@@]2(C(=O)OC)C(=C[C@H](C3CCCC3)O[C@@H]2C)N(Cc2ccc(Cl)cc2Cl)C1=O,i,
COc1ccc(CNC(=O)O[C@H]2CC[C@@]34CCCN3C(=O)CCC[C@H]4C2)cc1,i,
COc1cccc(NC(=O)C2CCCN2S(=O)(=O)c2ccc3c(c2)C(C)(C)C(=O)N3C)c1 (configuration not stated),i,
CN(C)[C@H]1CCN(c2ccc3c(c2)O[C@H]2CCN(C2)S3(=O)=O)C1,i,
COc1ccc(NC(=O)C(F)(OC)C(F)(F)F)c(OC)c1 (configuration not stated),14,HuH7 TTR inh=i;TTR up confirm=i
CNc1ccccc1/C(O)=C(\C#N)C(=O)NCc1cccs1,i,
CCCS(=O)(=O)N1CCN=C1SCc1cccnc1,15,HuH7 TTR inh=i;TTR up confirm=i
COc1ccccc1NC(=O)CCC(=O)O,15,HuH7 TTR inh=i;TTR up confirm=i
COc1cccc(-c2ncn(CCc3ccccc3OC)c2C(C)C)c1,i,
CCOC(=O)c1cc(-c2ccccc2)n(CC(=O)NC(C)(C)C)c1C,i,
SMILES,TTR transcr act,others
O=C1CCC[C@H]2C[C@H](NCc3ccc(Br)cc3)CC[C@]23CCCN13,i,
Cc1ccnc(NC(=S)N2CC3CN(c4cccc(C(F)(F)F)c4)CC3C2)c1 (configuration not stated),i,
O=C1[C@@H]2CSCCS(=O)(=O)N2C(=O)N1C1CCCCC1,i,
Cc1cc(NC(=O)CSCC(=O)OCc2nnc(-c3ccc(F)cc3)o2)no1,i,
COc1ccc(CC(=O)N2CCN(c3ccc(F)cc3)CC2)cc1,i,
O=[N+]([O-])c1ccc(C=NN2CCNC2=S)o1,10.0,HuH7 TTR inh=i;TTR up confirm=i
O=C(Cc1c(O)c2ccccc2[nH]c1=O)NCc1ccccc1F,14.1,HuH7 TTR inh=i;TTR up confirm=i
O=C(OCC#CCSc1nnc(-c2cccc(F)c2)o1)c1ccc(F)cc1,i,
O=C1OCc2ccc(NC(=O)C3CC3)cc21,21,HuH7 TTR inh=i;TTR up confirm=i
CCOC(=O)C1(CC2CCCCO2)CCN(Cc2cc3ccccc3[nH]2)CC1 (configuration not stated),i,
O=[N+]([O-])c1cccc2[nH]c(CNc3nc(N4CCOCC4)nc4c3ncn4-c3ccsc3)nc12,i,
Cc1cccc(/C(N)=N/OC(=O)Cc2cccc3ccccc23)c1,i,
CC1CCc2[nH]c3ccc(C(=O)NCC4CCCO4)cc3c2C1 (configuration not stated),i,
COc1ccc(S(=O)(=O)Nc2ccc3c(c2)C(=O)N([C@H](C)CO)C[C@H](C)[C@@H](CN(C)S(=O)(=O)c2c(C)noc2C)O3)cc1,i,
Cc1ccc(C(=O)CSc2ccc(-c3cccnc3)nn2)cc1,i,
Cc1cc(C(=O)OCC(=O)N2CCOCC2)c(C)n1-c1ccccc1,i,
Cc1ccc(CNC(=O)O[C@H]2CC[C@@]34CCCN3C(=O)CCC[C@H]4[C@H]2C)cc1,i,
C#CCOCCOCCOCCNc1nc(N2CCN(C(=O)Cn3cc(CCO)nn3)CC2)nc(N2CCN(C(=O)[C@H]([C@@H](C)O)n3cc(CCCCN)nn3)CC2)n1,11,HuH7 TTR inh=i;TTR up confirm=i
O=S(=O)(c1ccc(Cl)nc1)N(Cc1ccccc1)Cc1ccccc1,i,
CCCNC(=O)Cn1c(-c2ccc(F)cc2)cc(C(=O)OCC)c1C,i,
CCN1C(=O)[C@H]2[C@H]3CN=C(SCc4ccc(C)cc4)N3[C@@](Cc3ccccc3)(C(=O)OC)[C@H]2C1=O,24,HuH7 TTR inh=i;TTR up confirm=i
C[C@H]1[C@@H](OC(=O)Nc2cc(Cl)ccc2Cl)CC[C@@]23CCCN2C(=O)CCC[C@@H]13,i,
O=C(NCCc1ccccc1)c1c(O)c2ccccc2[nH]c1=O,i,
COc1ccc(Nc2nc(Cl)nc(Nc3ccc(OC)cc3)n2)cc1,i,
Cn1ccsc1=NC(=O)c1ccccc1F,i,
SMILES,TTR transcr act,others
COc1ccc(OCC(=O)Nc2ccc(N3CCCCC3)cc2)cc1,i,
Cc1cccc(Cn2cc(COC(=O)Nc3ccc(F)cc3)nn2)c1,i,
O=C(Nc1nc2ncccn2c1-c1ccc(C(F)(F)F)cc1)c1ccccc1,i,
Cc1c(OCC(=O)C(C)(C)C)ccc2c(-c3ccccc3)cc(=O)oc12,i,
O=C(Cc1ccc(F)cc1)N1CCC(CC2CC(c3cccc(Br)c3)=NO2)(C(=O)NCC2CCCCC2)CC1 (configuration not stated),i,
C[C@@H](NC(=O)[C@@H]1CCCN1C(=O)[C@@H]1CCCN1C(=O)c1ccc(Cl)cc1)c1ccccc1,i,
COc1cc(NC(=O)c2ccc(OC)c([N+](=O)[O-])c2)ccc1NC(=O)c1ccco1,i,
CC(NC(=O)CSc1cccc(C(F)(F)F)c1)c1ccccc1 (configuration not stated),i,
COC(=O)c1cccc(Cn2ccc3ccc(-c4ccc5ccn(Cc6cccc(C(=O)OC)c6)c5c4)cc32)c1,i,
C[C@H]1[C@@H](NS(=O)(=O)c2ccccc2[N+](=O)[O-])CC[C@@]23CCCN2C(=O)CCC[C@@H]13,i,
CN(C)c1ccc(C(=O)OCC(=O)N2CCCC2)cc1,13,HuH7 TTR inh=i;TTR up confirm=i
Cc1cccnc1NC(=S)NC(=O)/C=C/c1ccco1,11.6,HuH7 TTR inh=i;TTR up confirm=i
